PREPL inhibitor = inhibitors of human prolyl oligopeptidase-like enzyme PREPL; Q4J6C6; recombinant PREPL, fluorescence polarization activity-based probe; inhibition, % at 5.96 µM; 320,000 tested, 0.68% active; AID 2751; in the data active means inhibition above about 43%;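 further: 0% = enzyme with DMSO and 100% = wells lacking enzyme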
Fam108B counter = counter-screen for RBBP9 inhibitors: inhibitors of mouse Fam108B | recombinant Fam108B, FP-Rh probe fluorescence polarization | inhibition, % at 9.51 µM | 300,000 tested, 0.33% active | AID 1947;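 active means inhibition above the screen mean inhibition plus 3 SD, computed separately per campaign, cut at about 18% in these data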;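 further: inhibitors lower polarization as less probe binds the enzyme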
GSTO1 counter = blocks human GSTO1 in RBBP9 counter-screen | P78417 | recombinant GSTO1, activity-based probe fluorescence polarization | inhibition, % at 5.96 µM | 300,000 tested, 1.1% active;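 active means inhibition above the campaign mean inhibition plus 3 SD, cut at about 35% in these data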;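 further: 0% = GSTO1-1 with DMSO and 100% = wells lacking GSTO1-1 enzyme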
PME-1 inh = PME-1 (human) inhibition; Q9Y570; recombinant PME-1, FP-Rh probe fluorescence polarization; inhibition, % at 5.9 µM; 320,000 tested, 0.53% active;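 active means inhibition above the campaign mean of all compounds plus 3 SD, cut at about 26% in these data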;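 further: competitive labeling of PME-1 active site by serine hydrolase directed probe; 0% = PME-1 with DMSO and 100% = wells lacking PME-1 enzyme; inhibitors block probe labeling so polarization falls and inhibition rises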
LYPLA1 inh = blocks human lysophospholipase 1, a PME1 counter-screen; O75608; recombinant LYPLA1, FP-Rh probe fluorescence polarization; inhibition, % at 5.9 µM; 320,000 tested, 0.16% active; AID 2174;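 active means inhibition above the mean of all tested compounds plus 3 SD, set per campaign, cut at about 14% in these data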;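 further: inhibitors block serine hydrolase probe labeling of LYPLA1 so polarization falls; 0% = enzyme with DMSO and 100% = wells lacking LYPLA1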
Target sequence (O75608 whole entry, looked up): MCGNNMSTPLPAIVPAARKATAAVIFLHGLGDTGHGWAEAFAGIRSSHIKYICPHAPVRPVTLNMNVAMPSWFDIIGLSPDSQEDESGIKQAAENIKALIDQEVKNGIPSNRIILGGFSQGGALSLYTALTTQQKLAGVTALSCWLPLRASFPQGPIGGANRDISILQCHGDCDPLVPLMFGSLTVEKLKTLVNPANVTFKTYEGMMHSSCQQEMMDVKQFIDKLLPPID
LYPLA2 counter = LYPLA2 (human) inhibition in PME1 counter-screen | O95372 | recombinant LYPLA2, FP-Rh probe fluorescence polarization | inhibition, % at 5.9 µM | 320,000 tested, 0.38% active;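 active means inhibition above the screen-wide mean plus 3 SD, limit set per campaign, cut at about 26% in these data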;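 further: 0% = LYPLA2 with DMSO and 100% = wells lacking LYPLA2 enzyme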
Target sequence (O95372 whole entry, looked up): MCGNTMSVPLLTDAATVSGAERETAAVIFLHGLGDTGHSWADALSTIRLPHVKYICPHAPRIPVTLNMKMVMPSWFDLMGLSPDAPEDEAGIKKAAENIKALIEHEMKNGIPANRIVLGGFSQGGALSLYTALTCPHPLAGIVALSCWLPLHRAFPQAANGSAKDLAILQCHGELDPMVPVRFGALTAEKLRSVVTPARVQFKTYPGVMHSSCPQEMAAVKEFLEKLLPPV
Fam108b confirm = Fam108b (mouse) hydrolase inhibition, confirmation assay | 930 tested, 44% active | inhibition, % at 9.51 µM | shares compounds with Fam108B counter | recombinant Fam108b, FP-Rh probe fluorescence polarization;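 active means inhibition above a limit from the primary screen, the mean over all compounds plus 3 SD, cut at about 19% in these data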;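 further: 0% = median of active Fam108b wells and 100% = catalytically dead S170A mutant; inhibitors free the probe so polarization falls as inhibition rises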
Fam108b ABPP HTS = mouse ABHD17B inhibition. 260 tested, 44% active. shares compounds with Fam108B counter. AID 588649. inhibition, % at 20 µM. recombinant Fam108b, gel-based ABPP, fluorophosphonate probe; in the data active means inhibition above about 40%
Numbers without * were called inactive; . = not tested or not shown. Most compounds without a hit are left out; they make up all but 1.9% or so of the library.

SMILES	PREPL inhibitor	Fam108B counter	GSTO1 counter	PME-1 inh	LYPLA1 inh	LYPLA2 counter	Fam108b confirm	others
Nc1ccc(O)c2ccccc12	32	4	62*	8	1	-2	.
COc1c(/C=N/Nc2nc(N3CCCCC3)nc(N3CCCCC3)n2)cccc1[N+](=O)[O-]	12	0	-4	-3	-4	-4	.
CN(C)S(=O)(=O)n1cc(/C=C(\NC(=O)c2ccccc2F)C(=O)NCCCN2CCOCC2)c2ccccc21	14	-3	0	-4	-1	2	.
O=C(N/N=C/c1c(O)ccc2ccccc12)c1cccc(C(F)(F)F)c1	21	19*	-4	15	-11	1	9
CN(C)c1oc(-c2ccc(Cl)cc2)nc1S(=O)(=O)c1ccccc1	9	-5	6	1	0	0	.
Cc1ccc(COc2ccc(CNCCCN3CCCCCC3=O)cc2)cc1	39	1	-3	-1	-4	-3	.
Cc1cccc(C(=O)Oc2ccccc2/C=N/Nc2ccc([N+](=O)[O-])cc2)c1	6	25*	-1	21	-8	3	1
CCC(=O)OC1(C)C(=O)C2=COC(c3ccc(OC)cc3)=CC2=C(Br)C1=O (stereo not given)	1	-3	33	4	2	-1	.
CC1CCCN(CCCNC(=O)c2nn(C)c3c2CS(=O)(=O)c2ccccc2-3)C1 (stereo not given)	10	-2	0	3	3	10	.
COc1ccc(NC(=S)Nc2cccc([N+](=O)[O-])c2)cc1	-2	-2	-3	5	-2	6	.
COc1cccc(-n2c(SCc3cc(=O)oc4cc(O)c(O)cc34)nc3ccccc3c2=O)c1	33	26*	27	20	-13	-9	46*	Fam108b ABPP HTS=85*
COc1ccc(Cl)cc1Nc1nc(-c2sc(NC(=O)c3ccco3)nc2C)cs1	24	19*	1	12	-17	-22	6
Cn1c2ccccc2c(=O)c2c(=O)n(Cc3ccco3)c(-c3ccc(Cl)cc3Cl)nc21	13	-1	-6	18	-1	2	.
CC(C)(C)OC(=O)N[C@@H](Cc1ccccc1)C(=O)N[C@@H](CO)[C@H](O)[C@@H]1C[C@@H]1C(=O)NC1CCCCC1	18	.	.	.	.	.	.
Nc1nc2ccccc2n1/N=C/c1ccc(Br)cc1	39	29*	-16	11	-2	-3	35*
COc1ccccc1-c1noc(-c2cc(OC)c(OC)c(OC)c2)n1	-2	0	-7	-6	-3	-1	.
Cc1cc(C)nc(SCc2ccc(C(=O)N/N=C/c3cccc(O)c3O)cc2)n1	19	50*	-44	26*	-11	17	82*
CCCc1ccc(C2C3=C(CC(C)(C)CC3=O)NC3=C2C(=O)c2ccccc23)cc1 (stereo not given)	6	24*	-2	4	-20	-12	1
Oc1ccc(/C=N/Nc2ccnc3cc(Cl)ccc23)c(O)c1O	26	30*	26	32*	-7	1	93*
CCC(C)(C)NC(=O)CN(C(=O)C(=O)Nc1ccc2c(c1)OCCO2)C1CC1	9	1	0	2	5	-2	.
CCOc1cccc(/C=C/c2ccc3cccc(O)c3n2)c1O	23	3	-1	36*	-6	-3	.
N#Cc1cccc(NC(=O)CSc2ccc3c4c(cccc24)C(=O)c2ccccc2-3)c1	10	35*	36*	10	-1	1	21*
Cc1ccc(-c2noc(CSc3nnc(-c4ccncc4)n3-c3ccc(C)cc3)n2)cc1	21	-4	9	14	-1	1	.
O=[N+]([O-])c1ccc(S(=O)(=O)Nc2ccc(-c3csc(-c4ccccc4)n3)cc2)cc1	8	25*	-18	4	-12	-7	-7
Cc1cc(C)nc(SCc2ccc(C(=O)NN=Cc3cccc(O)c3O)cc2)n1	.	.	.	.	.	.	.	Fam108b ABPP HTS=90*
